According to PubChem BioAssay (NCI):
This is part of a sample that, as a whole, favours compounds with a hit. Of some 79,000 tested, about 15% had one in any assay. Calls of active or inactive are those of the source. Rule as the data show it: active = growth inhibition above about 70%; inactive = the rest.

Tests used:
[1] = NCI Yeast Anticancer Drug Screen. Data for the rad52 strain (AID 147);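 also: 0% = growth of vehicle-treated control cultures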; conditions: S. cerevisiae rad52 mutant growth inhibition, stronger effect = higher value
In short: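 The repair-mutant yeast strain was incubated with compounds, then growth was read and inhibition derived relative to vehicle.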

[2] = NCI Yeast Anticancer Drug Screen. Data for the wt1 strain (AID 149);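 also: 0% = growth of vehicle-treated wt1 cultures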; conditions: S. cerevisiae wt1 strain (SPY 50644) growth inhibition, stronger effect = higher value
In short: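 Compounds are added to wt1 yeast cultures. Growth is then measured. Inhibition is expressed relative to vehicle-treated controls.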

[3] = NCI Yeast Anticancer Drug Screen. Data for the rad50EPP+ strain (AID 151);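 also: 0% = growth of vehicle-treated control cultures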; conditions: S. cerevisiae rad50 mutant strain, stronger effect = higher value
In short: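 Vehicle-normalised growth inhibition; rad50EPP+ yeast strain, altered in DNA damage repair, compound-treated.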

[4] = NCI Yeast Anticancer Drug Screen. Data for the rad50 strain (AID 155);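 also: 0% = growth of vehicle-only cultures of the same strain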; conditions: S. cerevisiae rad50 strain growth inhibition, stronger effect = higher value
In short: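 Inhibition values express reduced yeast growth in compound-treated cultures relative to vehicle-treated controls.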

[5] = NCI Yeast Anticancer Drug Screen. Data for the mec2-1 strain (AID 157); conditions: S. cerevisiae mec2-1 strain, stronger effect = higher value
In short: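 Mutant yeast (mec2-1) grown with compound; growth inhibition relative to vehicle control reported.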

[6] = NCI Yeast Anticancer Drug Screen. Data for the rad14 strain (AID 159);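 also: 0% = growth of vehicle-treated control cultures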; conditions: S. cerevisiae rad14 strain growth inhibition, stronger effect = higher value
In short: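 A mutant yeast strain defective in DNA damage repair is treated with compound; inhibition of its growth is scored against untreated, vehicle-exposed cultures.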

[7] = NCI Yeast Anticancer Drug Screen. Data for the sgs1 mgt1 strain (AID 161);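 also: 0% = growth of cultures given vehicle only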; conditions: S. cerevisiae sgs1 mgt1 strain, stronger effect = higher value
In short: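 Percent growth inhibition was derived by comparing compound-exposed mutant yeast with vehicle-exposed cultures. The strain carries alterations in DNA damage repair.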

[8] = NCI Yeast Anticancer Drug Screen. Data for the CLN2oe strain (AID 163);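 also: 0% = growth of vehicle-only control cultures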; conditions: S. cerevisiae CLN2oe strain, stronger effect = higher value
In short: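 Compounds are applied to yeast harbouring a defined cell-cycle control change; reduced growth compared with vehicle-treated controls gives the value.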

[9] = NCI Yeast Anticancer Drug Screen. Data for the cln2 rad14 strain (AID 165);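 also: 0% = growth equal to vehicle treated cultures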; conditions: S. cerevisiae cln2 rad14 strain, stronger effect = higher value
In short: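 Readout is yeast growth inhibition versus vehicle-treated controls, using a strain with cln2 and rad14 alterations exposed to compound.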

[10] = NCI Yeast Anticancer Drug Screen. Data for the wt2 strain (AID 169);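 also: 0% = growth of vehicle-treated yeast cultures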; conditions: S. cerevisiae wt2 strain growth inhibition, stronger effect = higher value
In short: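 Against vehicle-treated controls, the growth of yeast exposed to each compound was compared, and the inhibition was recorded.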

[11] = NCI Yeast Anticancer Drug Screen. Data for the mlh1 strain (AID 171);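 also: 0% = growth of vehicle-treated control cultures of the same strain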; conditions: S. cerevisiae mlh1 strain growth inhibition, stronger effect = higher value
In short: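 Measured: yeast growth. Reference: vehicle-treated controls. Organism: strain with a defined alteration affecting DNA damage repair or cell cycle control, treated with compound.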

[12] = NCI Yeast Anticancer Drug Screen. Data for the sgs1 strain (AID 173);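 also: 0% = growth of vehicle-only control cultures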; conditions: S. cerevisiae sgs1 mutant, stronger effect = higher value
In short: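 Each compound was added to cultures of the altered yeast strain. Growth was recorded, and inhibition was derived by comparison with vehicle controls.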

[13] = NCI Yeast Anticancer Drug Screen. Data for the mlh1 rad18 strain (AID 175); conditions: S. cerevisiae mlh1 rad18 strain growth inhibition, stronger effect = higher value
In short: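 Genetically defined yeast (DNA repair-deficient) exposed to compounds; growth inhibition determined relative to vehicle.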

[14] = NCI Yeast Anticancer Drug Screen. Data for the rad18 strain (AID 177); conditions: S. cerevisiae rad18 mutant growth inhibition, stronger effect = higher value
In short: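 Vehicle-treated cultures served as the baseline for scoring compound-induced growth inhibition in DNA-repair-mutant yeast.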

[15] = NCI Yeast Anticancer Drug Screen. Data for the bub3 strain (AID 167); conditions: S. cerevisiae bub3 mutant strain, stronger effect = higher value
In short: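 Steps: expose the mutant yeast strain to compound; grow alongside vehicle-treated cultures; measure growth; express inhibition against the vehicle cultures.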

[16] = at 5.0 µM (retest, dose inferred, filed as 0.5)
[17] = at 50.0 µM (retest, dose inferred, filed as 5.0)

Measured: growth inhibition

Oc1ccc(N=Nc2ccc(Cl)cc2)cc1
inactive: [1]; at 1.2 µM 3% | [1]; at 3.7 µM 23% | [2]; at 1.2 µM -2% | [2]; at 3.7 µM 7% | [2]; at 11.0 µM 52% | [3]; at 1.2 µM 8% | [3]; at 3.7 µM 12% | [3]; at 11.0 µM 50% | [4]; at 1.2 µM 1% | [4]; at 3.7 µM 30% | [4]; [16] -27% | [5]; at 1.2 µM 8% | [5]; at 3.7 µM 15% | [5]; [16] -13% | [6]; at 1.2 µM 2% | [6]; at 3.7 µM 7% | [6]; at 11.0 µM 60% | [7]; [16] -10% | [8]; at 1.2 µM 25% | [8]; at 3.7 µM 45% | [9]; [16] -6% | [10]; at 1.2 µM -1% | [10]; at 3.7 µM 5% | [11]; at 1.2 µM 4% | [11]; at 3.7 µM 2% | [12]; at 1.2 µM 0% | [12]; at 3.7 µM 7% | [13]; [16] 6% | [14]; at 1.2 µM 0% | [14]; at 3.7 µM 3%
active: [1]; at 11.0 µM 97% | [1]; at 33.0 µM 98% | [1]; at 100.0 µM 98% | [2]; at 33.0 µM 99% | [2]; at 100.0 µM 99% | [3]; at 33.0 µM 98% | [3]; at 100.0 µM 97% | [4]; at 11.0 µM 94% | [4]; at 33.0 µM 99% | [4]; [17] 99% | [4]; at 50.0 µM 99.5% | [4]; at 100.0 µM 98% | [5]; at 11.0 µM 90% | [5]; at 33.0 µM 99% | [5]; [17] 98% | [5]; at 50.0 µM 98.2% | [5]; at 100.0 µM 99% | [6]; at 33.0 µM 99% | [6]; at 100.0 µM 98% | [7]; [17] 99% | [7]; at 50.0 µM 98.7% | [8]; at 11.0 µM 97% | [8]; at 33.0 µM 99% | [8]; at 100.0 µM 99% | [9]; [17] 99% | [9]; at 50.0 µM 99.5% | [10]; at 11.0 µM 93% | [10]; at 33.0 µM 99% | [10]; at 100.0 µM 99% | [11]; at 11.0 µM 77% | [11]; at 33.0 µM 99% | [11]; at 100.0 µM 99% | [12]; at 11.0 µM 87% | [12]; at 33.0 µM 99% | [12]; at 100.0 µM 98% | [13]; [17] 99% | [13]; at 50.0 µM 99.4% | [14]; at 11.0 µM 77% | [14]; at 33.0 µM 99% | [14]; at 100.0 µM 97%

O=C1CC(C(O)(C(F)(F)F)C(F)(F)Cl)CCC1C(O)(C(F)(F)F)C(F)(F)Cl (stereo not drawn)
active: [1]; at 11.0 µM 72% | [1]; at 33.0 µM 93% | [1]; at 100.0 µM 97% | [2]; at 33.0 µM 91% | [2]; at 100.0 µM 97% | [4]; at 33.0 µM 91% | [4]; [17] 96% | [4]; at 50.0 µM 99.1% | [4]; at 100.0 µM 97% | [5]; at 11.0 µM 84% | [5]; at 33.0 µM 96% | [5]; [17] 96% | [5]; at 50.0 µM 99.5% | [5]; at 100.0 µM 98% | [6]; at 11.0 µM 85% | [6]; at 33.0 µM 97% | [6]; at 100.0 µM 99% | [7]; [17] 96% | [7]; at 50.0 µM 99.5% | [8]; at 1.2 µM 75% | [8]; at 3.7 µM 77% | [8]; at 11.0 µM 89% | [8]; at 33.0 µM 95% | [8]; at 100.0 µM 95% | [9]; [17] 96% | [9]; at 50.0 µM 99.2% | [15]; at 11.0 µM 76% | [15]; at 33.0 µM 95% | [15]; [17] 97% | [15]; at 50.0 µM 99.4% | [15]; at 100.0 µM 97% | [10]; at 11.0 µM 84% | [10]; at 33.0 µM 93% | [10]; at 100.0 µM 98% | [11]; at 33.0 µM 92% | [11]; at 100.0 µM 98% | [12]; at 11.0 µM 80% | [12]; at 33.0 µM 96% | [12]; at 100.0 µM 98% | [13]; [17] 97% | [13]; at 50.0 µM 99% | [14]; at 11.0 µM 76% | [14]; at 33.0 µM 94% | [14]; at 100.0 µM 97%
inactive: [1]; at 1.2 µM 54% | [1]; at 3.7 µM 46% | [2]; at 1.2 µM 32% | [2]; at 3.7 µM 44% | [2]; at 11.0 µM 68% | [3]; at 1.2 µM 12% | [3]; at 3.7 µM 24% | [3]; at 11.0 µM 38% | [3]; at 33.0 µM 46% | [3]; at 100.0 µM 41% | [4]; at 1.2 µM 45% | [4]; at 3.7 µM 33% | [4]; [16] 29% | [4]; at 11.0 µM 57% | [5]; at 1.2 µM 67% | [5]; at 3.7 µM 56% | [5]; [16] 35% | [6]; at 1.2 µM 66% | [6]; at 3.7 µM 50% | [7]; [16] 49% | [9]; [16] 44% | [15]; at 1.2 µM 60% | [15]; at 3.7 µM 45% | [15]; [16] 2% | [10]; at 1.2 µM 51% | [10]; at 3.7 µM 55% | [11]; at 1.2 µM 52% | [11]; at 3.7 µM 46% | [11]; at 11.0 µM 67% | [12]; at 1.2 µM 61% | [12]; at 3.7 µM 62% | [13]; [16] 42% | [14]; at 1.2 µM 42% | [14]; at 3.7 µM 45%
